Most compounds without a hit are left out; they make up all but 2.2% or so of the library.
HSP90 refold inh: inhibitors of HSP90 luciferase refolding in rabbit reticulocyte lysate; luciferase refolding luminescence, 3 h; hit rate 0.91% among 290,000; inhibition, % at 5.6 µM;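 active means inhibition above the screen-wide mean plus 3 SD, computed separately per campaign, cut at about 16% in these data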;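 further: inhibitors lower the luminescence because luciferase stays unfolded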
TROY signal inh: inhibitors of TROY-dependent NF-kB signaling. Q293 LMP1-TROYcd NF-kB luciferase reporter, 4 h. inhibition, % at 10 µM. hit rate 0.98% among 360,000. AID 1347056;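 active means compounds whose plate-normalised and pattern-corrected inhibition of the luciferase reporter signal at the single screening dose is 50% or more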
TWEAK Fn14 block: blocks TWEAK-Fn14 interaction in a reporter cell assay; TWEAK-stimulated Fn14 reporter cells, luciferase luminescence, 8 h; inhibition, % at 10 µM; hit rate 2% among 360,000; in the data active means inhibition above about 50%
LGR2 antag: blocks bursicon-induced cAMP signaling via Drosophila LGR2 | hit rate 0.35% among 380,000 | AID 720647 | inhibition, % at 9.99 µM | HEK293 LGR2, CRE-luciferase, bursicon-stimulated, 4 h;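 active means drop in luminescence signal, shown as inhibition above about 50% in the replicate tests, limit read from the data, passing the limit was not always enough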;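 further: agonist challenge used bursicon conditioned medium at about half maximal strength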
Hits are given with their value; n = inactive; u = inconclusive; x = no result given.

SMILES	HSP90 refold inh	TROY signal inh	TWEAK Fn14 block	LGR2 antag
Cc1ccc(C)c(NC(=S)NC(NC(=O)/C=C/c2ccccc2)C(Cl)(Cl)Cl)c1 (stereo not drawn)	n	n	55	x
CCc1cc2c(N3CCN(c4ccccc4)CC3)ncnc2s1	n	n	60.5	n
CCCSc1nnc(CSc2nc3ccccc3s2)n1-c1ccccc1	n	53	n	x
CC(C)Nc1nnc(SCC(=O)Nc2ccc3c(c2)C(=O)c2ccccc2C3=O)s1	n	n	59	n
O=C(NCC[C@H]1CC[C@H](NC(=O)C2CCC2)[C@H](CO)O1)c1cc(Cl)cc(Cl)c1	x	x	x	n
O=C(C[C@H]1CC[C@H]2[C@@H](COC[C@H](O)CN2C(=O)Nc2cccc(F)c2)O1)NCc1ccccc1Cl	x	x	x	n
Cc1ccc(NC(=O)N2CCCc3ccccc32)cc1	n	n	n	n
COc1ccc(-n2ncc3c(NCc4cccnc4)ncnc32)cc1	n	n	n	n
Cc1ccc(-c2nnc(-c3ccccc3Br)o2)cc1	n	n	56.6	u
COc1cc(NC(=O)c2cccc3c(-c4cccnc4)coc23)cc(OC)c1OC	x	68.4	79.8	85.6
O=C(Nc1cc(Sc2ccccn2)cc([N+](=O)[O-])c1)c1cccc(F)c1	n	n	64.9	n
CC(=O)c1c(C)[nH]c(C(=O)CSc2ncnc3sc(-c4ccccc4)cc23)c1C	n	n	63.7	x
CC(C)c1cn(CC[C@@H]2CC[C@H](NC(=O)C3CCCC3)[C@H](CO)O2)nn1	x	x	x	n
O=C(NC1CCCCC1)c1n[nH]c2c1CCCCC2	x	83	99	91
O=C(O)c1ccc(N/N=C/c2cccc(F)c2)cc1	n	n	59	n
CCCNC(=O)N1CC2(C1)CN(C(=O)CC1CC1)[C@H](CO)c1[nH]c3cc(OC)ccc3c12	x	x	x	n
Cc1ccc(S(=O)(=O)Nc2cccc3c2O[C@@H](CN(C)S(=O)(=O)c2ccc(F)cc2)[C@@H](C)CN([C@@H](C)CO)C3=O)cc1	x	x	x	n
C=CCNc1nc(-c2sc(NC(=O)C(C)(C)C)nc2C)c(-n2cc(-c3ccccc3)nn2)s1	x	n	58	n
COc1cc(/C=N\Nc2nc3ccccc3[nH]2)cc(OC)c1OC	n	51	62	x
Cc1ccc(S(=O)(=O)Nc2ccc3c(c2)C(=O)N([C@@H](C)CO)C[C@@H](C)[C@H](CN(C)S(=O)(=O)c2ccc(C)cc2)O3)cc1	x	x	x	n
COc1ccc(S(=O)(=O)Nc2ccc3c(c2)C(=O)N([C@H](C)CO)C[C@@H](C)[C@H](CN(C)C(=O)Nc2ccc(F)cc2)OCCCC[C@H](C)O3)cc1	x	x	x	n
Cc1noc(C)c1S(=O)(=O)Nc1cccc2c1O[C@H](CN(C)C(=O)Nc1ccccc1)[C@H](C)CN([C@@H](C)CO)C2=O	x	x	x	n
COc1ccccc1NS(=O)(=O)c1cccc(C(=O)OCc2nc3ccccc3s2)c1	n	68	58	n
Clc1ccccc1N1CCN(c2ncnc3nc[nH]c23)CC1	58	n	n	n
Cc1ccc(S(=O)(=O)Nc2nc3ccccc3nc2Nc2cccc(S(=O)(=O)N3CCCC3)c2)cc1	n	54.4	69.2	n
SMILES	HSP90 refold inh	TROY signal inh	TWEAK Fn14 block	LGR2 antag
COc1cc(/C=C2/SC(=O)NC2=O)ccc1Oc1ccc([N+](=O)[O-])cc1[N+](=O)[O-]	n	54	56	n
CCOc1ccccc1C(=O)Nc1nnc(SCC(=O)N2CCOCC2)s1	n	n	n	n
COc1cccc(CNc2nc3cc(-c4ccccc4C)sc3c(=O)n2C)c1OC	x	n	n	n
CC(NC(=O)/C=C/c1cnc2ccccc2n1)C12CC3CC(CC(C3)C1)C2 (stereo not drawn)	n	75	77	n
CN(C)C(=O)CSc1cccc2cccnc12	n	n	96	x
CCOc1ccc2nc(N/C(N)=N/C(=S)Nc3ccc(OC)cc3)nc(C)c2c1	n	n	n	n
CCN(CC(=O)Nc1ccc(NC(C)=O)cc1)C(=O)c1ccc(COc2ccccc2)o1	x	n	n	n
Cc1nn(-c2ccccc2)c(C)c1NC(=O)COC(=O)c1ccccc1OC(F)F	n	51	n	n
C[C@@H](NC(=O)C[C@@H]1C=C[C@H](NC(=O)C2CCOCC2)[C@@H](CO)O1)c1ccccc1	x	x	x	n
NC(=S)NN=Cc1nccc2ccccc12	x	n	77	n
Cc1ccc(S(=O)(=O)N2CCCCC2)cc1NC(=O)CCc1nc2ccccc2c(=O)[nH]1	x	n	n	n
COc1cccc(/C=C2/CCC(CN(C)C)C2=O)c1 (stereo not drawn)	x	n	85.7	x
C=C1C(=O)C=C[C@]2(C)C[C@@H]3OC(=O)[C@](C)(O)[C@H]3C[C@@H]12	x	n	55	n
C[C@@H]1CCCCO[C@@H](CN(C)S(=O)(=O)c2ccc(F)cc2)[C@@H](C)CN([C@H](C)CO)C(=O)c2cc(NC(=O)Nc3ccc4c(c3)OCO4)ccc2O1	x	x	x	n
O=C(NC1CCCCC1)N[C@@H]1CC[C@@H](CCNS(=O)(=O)c2ccc(Cl)cc2)O[C@@H]1CO	x	x	x	n
CN(C)C(=O)c1cc([N+](=O)[O-])ccc1O	n	n	n	n
CN1CCN(C(=O)C[C@@H]2CC[C@H]3[C@@H](COC[C@H](O)CN3C(=O)Nc3ccc(Cl)cc3)O2)CC1	x	x	x	n
COc1ccc(C(=O)/C=C/Nc2cccc(O)c2)cc1	n	n	52	x
CCCC(=O)N1CC2(C1)CN(C(=O)CC1CC1)[C@H](CO)c1c2c2ccc(OC)cc2n1C	x	x	x	n
Cc1cc(=O)oc2cc(OCC(=O)Nc3nnc(C(C)C)s3)ccc12	n	n	77.4	x
COc1ccccc1C1/C(=C(/O)c2cnn(-c3ccccc3)c2C)C(=O)C(=O)N1CCN(C)C (stereo not drawn)	x	n	n	n
CC1CC(=O)c2c(cc3c(-c4c(O)cc(O)c5c(O)c6c(cc45)OC(C)CC6=O)c(O)cc(O)c3c2O)O1 (stereo not drawn)	n	n	78	x
Cc1ccc(-c2nc(C=Nc3ccc(O)cc3)c(O)o2)cc1	n	n	64	n
Cc1ccc(NC(=O)Nc2cccnc2)cc1NC(=O)Nc1cccnc1	n	n	58	n
COc1cc(OC)cc(C(=O)Nn2c(C)nc3ccccc3c2=O)c1	n	n	n	x
COc1ccc(-c2n(CC(=O)OC3CC(C)CCC3C(C)C)c3ccccc3[n+]2C)cc1 (stereo not drawn)	n	n	80	n
CCOc1ccc(CNc2ccc(N3CCCC3)cc2)cc1	n	n	55	x

From PubChem
